PubChem BioAssay (NCATS)
Records with an inconclusive call do not appear. Entries that show only a call come without a potency. Values without a mark were called inactive. Activity calls are given as the source filed them. Calls come from the whole dose curve; as a rule, active = well fitted curve in the direction sought with a large enough effect; inconclusive = small, poorly fitted or top-dose-only effect, or another doubt; inactive = no such curve, though single readings can be large; an effect the other way counts as inactive or inconclusive.

How the values were obtained:
[1] = molecular target: Cellular tumor antigen p53 (Homo sapiens) (UniProt P04637); experiment: Primary qHTS for small molecule compounds that upregulate eGFP-tagged delta133p53alpha (in N-terminal) cells. (AID 2060322); details: NCI-H358 eGFP-delta133p53alpha fluorescence, 24 h; activation: stronger effect = higher value; note: nearly all actives have a fitted effect of over 75% in size; note: potency is the fitted concentration of half-maximal effect;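 for activation: cells pre-induced with doxycycline then dosed without doxycycline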
Sequence of Cellular tumor antigen p53 (Homo sapiens) (P04637 whole entry, looked up): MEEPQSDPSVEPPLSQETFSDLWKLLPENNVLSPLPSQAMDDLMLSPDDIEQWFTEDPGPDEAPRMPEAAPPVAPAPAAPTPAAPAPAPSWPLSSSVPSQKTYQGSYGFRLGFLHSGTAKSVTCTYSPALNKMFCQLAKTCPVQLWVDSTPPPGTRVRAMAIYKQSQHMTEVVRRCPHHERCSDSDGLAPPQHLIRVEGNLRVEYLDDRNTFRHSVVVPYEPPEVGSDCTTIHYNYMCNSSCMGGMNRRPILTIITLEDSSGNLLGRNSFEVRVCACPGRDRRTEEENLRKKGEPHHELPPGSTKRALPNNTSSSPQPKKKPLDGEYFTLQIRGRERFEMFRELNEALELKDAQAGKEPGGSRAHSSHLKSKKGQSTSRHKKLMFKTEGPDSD
How it was run: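 NCI-H358 cells pre-induced 24 h with 10 ng/ml doxycycline for eGFP-delta133p53alpha, plated dox-free and exposed 24 h at 37C to titrated compounds. Fixed, Hoechst-stained; gated GFP peak intensity by laser scanning cytometry, normalized to DMSO (0%) and 57.5 uM 5-azacytidine (100%).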

[2] = molecular target: Aldehyde dehydrogenase, mitochondrial (Homo sapiens) (UniProt P05091); experiment: qHTS for Inhibitors of the Aldehyde Dehydrogenase Family (ALDH2) Primary screen (AID 2061308); details: ALDH2 enzyme inhibition qHTS, 1536-well; series mostly up to 56 µM; note: nearly all actives have a fitted effect of over 55% in size
[3] = molecular target: Retinaldehyde dehydrogenase 3 (Homo sapiens) (UniProt P47895); experiment: qHTS for Inhibitors of the Aldehyde Dehydrogenase Family (ALDH1A3) Primary screen (AID 2061315); details: ALDH inhibition qHTS; series mostly up to 56 µM

| Compound | activation [1] [%] | Potency [2] | Potency [3] | activity change, negative = inhibition [2] | activity change, negative = inhibition [3] | Potency [1] |
| --- | --- | --- | --- | --- | --- | --- |
| CC(C)C1=CCC(C)(O)C(OC2OC(CO)C(O)C(O)C2O)C1 (stereo unspecified) | -17.6 | inactive | inactive | – | – | – |
| Cc1cc(C(N)=O)ccc1-n1c(CCC(=O)O)ccc1-c1ccc(-n2ccnc2)cc1 | -2.68 | inactive | inactive | – | – | – |
| COc1ccc(/C=C/C(=O)O[C@H]2[C@H](O[C@H]3[C@@H]4C=CO[C@@H](O[C@@H]5O[C@H](CO)[C@@H](O)[C@H](O)[C@H]5O)[C@@H]4[C@@]4(CO)O[C@@H]34)O[C@@H](C)[C@H](O)[C@H]2OC(C)=O)cc1 | -0.763 | inactive | inactive | – | – | – |
| COC(=O)CCc1cc2ccoc2c(OC)c1O[C@@H]1O[C@H](CO)[C@@H](O)[C@H](O)[C@H]1O | -27.7 | inactive | inactive | – | – | – |
| COc1cc2c(cc1OC)CN(C(=O)[C@@H](NCc1ccncc1)C(C)(C)C)CC2 | 5.25 | inactive | inactive | – | – | – |
| C[C@H]1O[C@@H](O[C@H]2CC[C@@]3(C)C(CC[C@]4(C)C3CC=C3C5CC(C)(C)CC[C@]5(C(=O)O)CC[C@]34C(=O)O)C2(C)C)[C@H](O)[C@@H](O)[C@@H]1O (stereo partly specified) | -12.2 | inactive | inactive | – | – | – |
| CC1=C(C(=O)O)/C(=C\CO[C@@H]2O[C@H](CO)[C@@H](O)[C@H](O)[C@H]2O)C(OC(=O)/C=C\c2ccc(O)cc2)C1 (stereo partly specified) | 8.93 | inactive | inactive | – | – | – |
| CCC/C=C/C(=O)O[C@H]1CC(C)(C)CC2[C@@]13[C@H](O)C[C@]1(C)[C@@]2(CCC2[C@@]4(C)CC[C@H](O[C@@H]5O[C@H](C(=O)O)[C@@H](O)[C@H](O[C@@H]6O[C@H](CO)[C@H](O)[C@H](O)[C@H]6O[C@@H]6O[C@@H](C)[C@H](O)[C@@H](O)[C@H]6O[C@@H]6OC[C@](O)(CO)[C@H]6O)[C@H]5O[C@@H]5O[C@H](CO)[C@H](O)[C@H](O)[C@H]5O)C(C)(C)C4CC[C@]21C)O[C@H]3O (stereo partly specified) | -12.5 | – | – | 11.6% [at 11.2 µM] | 11% [at 11.2 µM] | – |
| COc1c2c(c(C)c3c1C(=O)OC3)OC1(C)CC(O)C(C(C)(C)O)C(C)(CCC(=O)O)C1C2 (stereo unspecified) | 8.4 | inactive | inactive | – | – | – |
| CCN(Cc1cccnc1)C(=O)CN(c1ccc(OC)nc1)S(=O)(=O)c1ccccc1C | -3 | inactive | inactive | – | – | – |
| CC(C)=CCC/C(C)=C/CO[C@@H]1O[C@H](CO)[C@@H](O)[C@H](O)[C@H]1O | -4.46 | inactive | inactive | – | – | – |
| CC(C)=CCc1c(O)cc2oc3cc(C)cc(O)c3c2c1C | -21.4 | inactive | inactive | – | – | – |
| Cn1ccnc1CCOC(c1cc2nccc(C(=O)O)c2[nH]1)c1ccccc1Cl (stereo unspecified) | -5 | inactive | inactive | – | – | – |
| C[C@@H]1CCCN1CCc1cc2cc(-c3ccc(C#N)cc3)ccc2o1 | -11.5 | inactive | inactive | – | – | – |
| COc1cc(OC)cc(C(=O)Nc2ccc(Cl)c(-c3nc4ccc(N(C)C)cc4[nH]3)c2)c1 | -11.5 | inactive | inactive | – | – | – |
| C/C=C/C=C/C=C/C(=O)O[C@@H]1C=C(CO)C(O)(C(=O)OC)[C@@]2(C)CCCC(C)(C)C12 (stereo partly specified) | -10.7 | inactive | inactive | – | – | – |
| C=C1C(=O)O[C@@H]2[C@H]3C(C)=CC(=O)C3=C(C)[C@@H](OC(=O)/C(C)=C\C)[C@H](O)[C@@H]12 | – | inactive | inactive | – | – | 16.6 µM (active) |
| COc1ccccc1-c1c[nH]c2ncc(-c3cncc(C(=O)N(C)C)c3)cc12 | – | inactive | inactive | – | – | 21.3 µM (active) |
| C[C@@H]1O[C@@H](O[C@H]2[C@H](O[C@H]3[C@H](O[C@H]4CC[C@@]5(C)C(CC[C@]6(C)C5CC=C5[C@@H]7CC(C)(C)C[C@@H](O)[C@]7(C)CC[C@]56C)[C@@]4(C)CO)O[C@H](C(=O)O)[C@@H](O)[C@@H]3O)O[C@H](CO)[C@H](O)[C@@H]2O)[C@H](O)[C@H](O)[C@H]1O (stereo partly specified) | -9.92 | inactive | inactive | – | – | – |
| Cc1cc(CNC(=O)c2cc(C(=O)NCc3ccc(F)c(C)c3)ncn2)ccc1F | 1.67 | inactive | inactive | – | – | – |
| CC(C)(C)NS(=O)(=O)c1cncc(-c2cc(F)c3nc(N)nn3c2)c1 | 5.36 | inactive | inactive | – | – | – |
| C[C@H]1CC[C@@]2(OC1)O[C@H]1CC3C4CC[C@H]5C[C@@H](O)CC[C@]5(C)C4CC(=O)[C@]3(C)[C@H]1[C@@H]2C (stereo partly specified) | 25.9 | inactive | inactive | – | – | – |
